The panel holds about 83,000 compounds, 20% with a hit somewhere; the sample as a whole holds those more often.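 Testing used 96-well plates and a 48-hour single-concentration exposure. Example: -40 means 40% of the starting cells died.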 A number with no mark means an inactive call. Calls of active or inactive are those of the source. How the source made its calls: active means growth percent below 10; inactive means the rest.

Test systems include HCT-15 colon; HT29 colon; SNB-75 CNS; SNB-19 CNS; U251 CNS; PC-3 prostate; SK-MEL-5 melanoma; UACC-62 melanoma; LOX IMVI melanoma; SK-MEL-28 melanoma; SK-MEL-2 melanoma; EKVX NSCLC; SN12C renal; UO-31 renal; TK-10 renal; ACHN renal; CAKI-1 renal; CCRF-CEM leukemia; MOLT-4 leukemia; A498 renal.
Assay in all cases: NCI-60 one-dose screen, 48 h (100 = growth as untreated, 0 = no growth, -100 = all killed)
Holding throughout (details): 10 µM unless noted

`O=C1Nc2cc(-c3cccc(O)c3)ccc2/C1=C/c1ccc[nH]1`: the growth with HCT-15 colon is 9.89% (active); in the test on HT29 colon it was 83.3%; with SNB-75 CNS, -13.7% (active); in the test on SNB-19 CNS it was 43.4%; in the test on U251 CNS, 25.9%; in the test with PC-3 prostate it was 35.4%. Moreover, the growth in the test with SK-MEL-5 melanoma is 6.19% (active); in the test with UACC-62 melanoma, 24.1%; with LOX IMVI melanoma, 7.66% (active); with SK-MEL-28 melanoma it was 16.4%; in the test with SK-MEL-2 melanoma, 3.73% (active); with EKVX NSCLC, 22.6%. Also, the growth in the test with SN12C renal was 15.5%; with UO-31 renal, -1.56% (active); in the test with TK-10 renal it was 16.4%; in the test on ACHN renal, 11%; in the test on CAKI-1 renal, 5.88% (active); in the test on CCRF-CEM leukemia it was 13.4%. In the test on MOLT-4 leukemia, the growth was 15.4%.

With `O=c1c2c(c(=O)n1O)c1c3ccc[nH]c3nc1c1nc3[nH]cccc3c12`, the growth in the test on HCT-15 colon was 97%; with HT29 colon, 89.7%; in the test with SNB-75 CNS, 87%; in the test with SNB-19 CNS, 70.8%; with U251 CNS, 64.6%; with PC-3 prostate, 67.7%. In addition, the growth was 85.8% with SK-MEL-5 melanoma; 63% in the test on UACC-62 melanoma; 72.6% in the test with LOX IMVI melanoma; 96.2% in the test with SK-MEL-28 melanoma; 99.4% with SK-MEL-2 melanoma; 93.4% in the test with EKVX NSCLC. Also, the growth in the test with SN12C renal was 80.5%; with UO-31 renal, 91%; in the test with TK-10 renal, 117%; in the test on ACHN renal, 88.3%; with CAKI-1 renal, 68.9%; in the test with A498 renal, 94.5%. The growth is 28.5% in the test on CCRF-CEM leukemia and 43.7% with MOLT-4 leukemia.

Turning to `C=C1C(=O)O[C@H]2[C@H]1CC/C(CNC(=O)CCc1ccc(OC)cc1)=C\CC[C@@]1(C)O[C@@H]21`, the growth in the test with HCT-15 colon is 37.1%; in the test with HT29 colon, 12.1%; in the test on SNB-75 CNS, 116%; in the test on SNB-19 CNS, 80.3%; in the test on U251 CNS, 87.9%; with PC-3 prostate, 72.1%. Besides, the growth with SK-MEL-5 melanoma was 92.8%; in the test with UACC-62 melanoma, 47.3%; in the test on LOX IMVI melanoma, 70.3%; in the test with SK-MEL-28 melanoma it was 59.5%; in the test on SK-MEL-2 melanoma, 74.5%; in the test with EKVX NSCLC, 71.4%. In addition, the growth in the test on SN12C renal is 35.9%; in the test with UO-31 renal, 53%; with TK-10 renal, 33.5%; in the test on ACHN renal, 31.6%; in the test on CAKI-1 renal it was 38.1%; in the test with CCRF-CEM leukemia, 4.85% (active). Besides, in the test on MOLT-4 leukemia, the growth was 67.8%.

On to `COc1ccc(/C=C(\C#N)n2nc3cccc(F)c3n2)cc1`, for which the growth with HCT-15 colon was 96.9%; with HT29 colon, 112%; in the test with SNB-75 CNS, 81.5%; in the test on SNB-19 CNS, 94.6%; in the test with U251 CNS, 102%; in the test with PC-3 prostate it was 111%. Also, the growth with SK-MEL-5 melanoma was 95.8%; in the test on UACC-62 melanoma, 91%; with LOX IMVI melanoma, 101%; in the test with SK-MEL-28 melanoma, 103%; in the test on SK-MEL-2 melanoma, 100%; in the test with EKVX NSCLC it was 104%. The growth in the test on SN12C renal was 104%; in the test with UO-31 renal it was 89.6%; in the test with TK-10 renal, 100%; in the test with ACHN renal it was 99.7%; in the test on CAKI-1 renal, 81.2%; with CCRF-CEM leukemia, 98%. In the test on MOLT-4 leukemia, the growth was 100%.

With `Cc1nn(-c2ccccc2)c(Oc2c(Cl)cccc2Cl)c1/C=N/N=c1\sc2ccccc2n1C`, the growth in the test on HCT-15 colon was 25.3%; in the test on HT29 colon, 33.7%; in the test on SNB-75 CNS it was 86.4%; in the test on SNB-19 CNS, 49.7%; with U251 CNS, 28.5%; in the test with PC-3 prostate it was 44.1%. The growth is 20.2% with SK-MEL-5 melanoma; 36.2% in the test with UACC-62 melanoma; 26% with LOX IMVI melanoma; 64.1% in the test with SK-MEL-28 melanoma; 80% in the test with SK-MEL-2 melanoma; 77.9% in the test on EKVX NSCLC. For the same molecule, the growth was 59.1% in the test with SN12C renal; 57.5% with UO-31 renal; 85.7% with TK-10 renal; 43.7% in the test with ACHN renal; 36.4% in the test on CAKI-1 renal; 40.7% in the test with CCRF-CEM leukemia. Also, the growth in the test on MOLT-4 leukemia was 18.6%.

Turning to `Cc1ccc(/C=N/NC(=O)CSc2nc3ccccc3c(=O)n2Cc2ccc(S(N)(=O)=O)cc2)cc1`, the growth in the test on HCT-15 colon was 89.3%; in the test with HT29 colon, 86.3%; with SNB-75 CNS, 71%; with SNB-19 CNS, 89.9%; in the test on U251 CNS, 93.9%; in the test on PC-3 prostate, 89.3%. The growth in the test with SK-MEL-5 melanoma is 74.4%; in the test with UACC-62 melanoma, 78.1%; in the test on LOX IMVI melanoma, 82.9%; in the test on SK-MEL-28 melanoma, 93.2%; in the test on SK-MEL-2 melanoma, 94%; in the test with EKVX NSCLC, 90.8%. For the same molecule, the growth is 97.3% in the test with SN12C renal; 80.8% in the test on UO-31 renal; 106% in the test with TK-10 renal; 100% in the test with ACHN renal; 64% with CAKI-1 renal; 87.8% with CCRF-CEM leukemia. For the same molecule, the growth in the test with MOLT-4 leukemia was 86.8%.

As to `COc1ccc(C(=O)c2cc(C)c(OC)c(C)c2)c(OC)c1N(C(=O)CCl)C(=O)CCl`, the growth with HCT-15 colon was 4.71% (active); in the test on HT29 colon, 3.24% (active); in the test on SNB-75 CNS, 45.2%; in the test with SNB-19 CNS it was 11.9%; in the test with U251 CNS, 16.1%; in the test on PC-3 prostate it was 13.1%. Also, the growth with SK-MEL-5 melanoma is -9.39% (active); in the test on UACC-62 melanoma, 24.5%; in the test on LOX IMVI melanoma, 14.1%; with SK-MEL-28 melanoma, 54%; in the test with SK-MEL-2 melanoma, 27.8%; in the test with EKVX NSCLC it was 51.7%. Further, the growth was 31.3% with SN12C renal; 39.3% in the test with UO-31 renal; 52.5% in the test with TK-10 renal; 18.2% in the test on ACHN renal; 42% with CAKI-1 renal; 8.61% (active) in the test with CCRF-CEM leukemia. In addition, in the test with MOLT-4 leukemia, the growth is 13.2%.
